The whole screen tested about 400,000 compounds, of which about 2,100 (0.53%) were called active. About 14% were inconclusive and are not listed. This is one part of a sample in which actives are shown more often than they occur. No rule for the calls is given here.

For this test, the target named is Ataxin-2 (Homo sapiens) (UniProt Q99700). Nature of the test: qHTS for Inhibitors of ATXN expression. It is filed as functional. In general terms: Quantitative high-throughput screening tests each substance at several concentrations.
Ataxin-2 (Homo sapiens), sequence (Q99700 whole entry): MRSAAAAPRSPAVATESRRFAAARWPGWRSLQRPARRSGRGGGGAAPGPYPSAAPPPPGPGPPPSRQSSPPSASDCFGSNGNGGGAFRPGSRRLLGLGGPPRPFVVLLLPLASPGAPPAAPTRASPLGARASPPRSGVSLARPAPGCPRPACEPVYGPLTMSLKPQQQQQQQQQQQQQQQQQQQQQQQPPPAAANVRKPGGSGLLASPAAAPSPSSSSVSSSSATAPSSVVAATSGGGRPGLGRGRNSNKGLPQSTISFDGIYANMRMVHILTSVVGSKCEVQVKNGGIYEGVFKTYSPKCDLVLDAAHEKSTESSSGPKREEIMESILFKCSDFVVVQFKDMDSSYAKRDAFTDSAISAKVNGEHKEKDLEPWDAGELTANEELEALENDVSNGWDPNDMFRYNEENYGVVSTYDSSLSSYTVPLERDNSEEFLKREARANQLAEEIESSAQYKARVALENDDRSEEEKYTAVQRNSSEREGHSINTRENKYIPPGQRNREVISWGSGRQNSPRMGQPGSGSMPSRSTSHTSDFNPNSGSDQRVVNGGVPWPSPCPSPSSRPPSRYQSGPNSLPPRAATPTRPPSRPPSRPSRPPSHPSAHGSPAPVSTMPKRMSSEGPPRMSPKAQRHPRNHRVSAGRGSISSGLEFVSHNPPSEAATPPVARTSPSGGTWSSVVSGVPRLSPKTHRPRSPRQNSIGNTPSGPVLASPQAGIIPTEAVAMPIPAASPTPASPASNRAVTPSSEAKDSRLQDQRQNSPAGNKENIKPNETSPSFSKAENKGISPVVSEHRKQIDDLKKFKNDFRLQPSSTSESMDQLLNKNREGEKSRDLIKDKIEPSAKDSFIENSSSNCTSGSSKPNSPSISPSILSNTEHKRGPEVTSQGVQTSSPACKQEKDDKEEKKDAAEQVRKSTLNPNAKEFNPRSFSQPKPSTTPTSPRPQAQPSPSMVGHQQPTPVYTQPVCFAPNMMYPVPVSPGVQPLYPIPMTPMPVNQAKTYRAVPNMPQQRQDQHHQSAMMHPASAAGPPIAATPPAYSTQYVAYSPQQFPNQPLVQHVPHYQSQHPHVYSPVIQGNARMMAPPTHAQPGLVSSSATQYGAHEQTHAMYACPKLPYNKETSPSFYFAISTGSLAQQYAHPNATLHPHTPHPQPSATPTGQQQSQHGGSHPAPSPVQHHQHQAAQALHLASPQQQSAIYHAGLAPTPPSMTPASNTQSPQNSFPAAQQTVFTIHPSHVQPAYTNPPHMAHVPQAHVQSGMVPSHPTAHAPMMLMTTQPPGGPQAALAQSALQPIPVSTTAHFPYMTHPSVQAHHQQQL
As for `COC(=O)c1ccc2[nH]c3cccc(/C(=C/c4ccccc4)c4ccccc4)c3c2c1`, the Potency is 39.8 µM (active).

On to `CCOc1ccc(Nc2nc3c(S(=O)(=O)c4cccc(Cl)c4)nnn3c3ccsc23)cc1`, for which the Potency entry was “inactive”.

With `Cc1ccc(C2C=C(c3ccccc3OC(F)F)Nc3ncnn32)cc1` (centres undefined), the Potency result was “inactive”.

For the molecule `O=C(NCc1csc(-c2cccs2)n1)c1cccc(Cl)c1`, the Potency entry was “inactive”.

As for `COc1ccc(CC(=O)N2CCN(c3ccccc3)CC2)cc1`, the Potency result was “inactive”.

In the case of `O=C(Nc1cccc(C(F)(F)F)c1)C1CC(=O)N(Cc2ccco2)C1` (centres undefined), the Potency result was “inactive”.

With `Cc1csc(N2CCN(c3cc4c(cc3Cl)nc(-c3ccncc3)n4CCCN3CCCC3)CC2)n1`, the Potency was 35.5 µM (active).

With `CN(C)CCN=c1cc(-c2ccccc2)oc2ccc(Cl)cc12`, the Potency entry is “inactive”.

Regarding `COC(=O)/C=C/c1sc2nc(C)cc(C)c2c1/N=C/N(C)C`, the Potency entry is “inactive”.

In the case of `COc1ccc(CCn2c(=N)c(C(=O)NCC3CCCO3)cc3c(=O)n4ccccc4nc32)cc1` (centres undefined), the Potency was 15.8 µM (active).

With `CCCCCn1c(=O)[nH]c2cc(C(=O)NCCCN3CCCCC3C)ccc2c1=O` (centres undefined), the Potency entry is “inactive”.

For the molecule `Cc1cc(C)c2c(N)c3cccc(C)c3nc2n1`, the Potency result is “inactive”.

Regarding `O=C(O)c1ccc2c(c1)ncn2C1CCCC1`, the Potency entry was “inactive”.

As for `COc1ccc(CCNc2ncnc3c2oc2ccccc23)cc1OC`, the Potency was 31.6 µM (active).

For `COc1ccc(/C=C(\C#N)c2nc3cc(C)ccc3[nH]2)cc1Oc1ccc(C(F)(F)F)cc1[N+](=O)[O-]`, the Potency is 44.7 µM (active).

As to `Cc1ccc(C2=CC(c3ccc(Cl)cc3)n3nc(-c4ccc(C)cc4)nc3N2)cc1` (centres undefined), the Potency entry was “inactive”.

On to `Cc1cccc(NC(=O)c2ccc(N(Cc3ccccc3)S(C)(=O)=O)cc2)c1`, for which the Potency was 25.1 µM (active).

Take `Nn1c(Cc2ccccc2)nc2ccccc2c1=O`: the Potency result was “inactive”.

Turning to `COc1cccc(NC(=O)/C(C#N)=C/c2ccc(-c3ccc(C)cc3)o2)c1`, the Potency entry is “inactive”.

As for `COc1cc(OC)cc(C(=O)NCCCCNC(=O)c2cc(OC)cc(OC)c2)c1`, the Potency entry is “inactive”.

Consider `CCN(CCn1cccn1)C(=O)CC1C(=O)NCCN1Cc1ccc(F)cc1` (centres undefined), for which the Potency entry is “inactive”.

`Cc1cc(O)c(C(=O)/C=C/c2c(F)c(F)c(F)c(F)c2F)c(=O)o1`: the Potency entry was “inactive”.

With `CS(=O)(=O)c1sc2nc(-c3ccccc3)cc(-c3ccccc3)c2c1N`, the Potency result is “inactive”.

In the case of `O=C(O)c1ccccc1-c1ccccc1C(=O)Nc1ccc2c(c1)nc(O)c1ccccc12`, the Potency entry is “inactive”.

Take `CCN(CC)c1ccc(C(=O)c2cnc(/N=C/N(C)C)s2)cc1`: the Potency result is “inactive”.

For `OCCCc1nc2n(n1)C(c1cccc(Cl)c1)C=C(c1ccccc1)N2` (centres undefined), the Potency result was “inactive”.

For `CCN(CCNCC(O)COc1ccccc1C(C)C)c1cccc(C)c1` (centres undefined), the Potency was 39.8 µM (active).

With `COc1cccc(C(=O)Nc2ccc3[nH]c(O)nc3c2)c1OC`, the Potency entry is “inactive”.

In the case of `N=c1c(C(=O)NC2CCCCC2)cc2c(=O)n3ccccc3nc2n1Cc1ccccc1`, the Potency entry is “inactive”.

Consider `Cc1ccc2nc(C)c3c(c2c1)N(c1ccc(F)cc1)CC3`, for which the Potency result is “inactive”.

Consider `CCCCCCc1cc2cc(S(=O)(=O)c3ccc(Cl)cc3)c(=O)oc2cc1O`, for which the Potency result was “inactive”.

`COc1ccc(C(=O)CC2(O)C(=O)N(Cc3cccc(C(F)(F)F)c3)c3ccccc32)cc1` (centres undefined): the Potency was 39.8 µM (active).

In the case of `COC(=O)CCNC(=O)c1ccc2nc(Cc3ccc(OC)cc3)oc2c1`, the Potency entry is “inactive”.

`CCOCCCn1c(=N)c(C(=O)NCc2ccco2)cc2c(=O)n3ccccc3nc21`: the Potency result was “inactive”.

Take `Cc1[nH]n(-c2ccc(Cl)cc2)c(=O)c1N=Nc1cccnc1`: the Potency entry was “inactive”.

Consider `Cc1cc(NCCO)c2cc(O)ccc2n1`, for which the Potency entry was “inactive”.

In the case of `CC(=O)N1CCc2c(sc3c2c(=O)n(-c2ccccc2Cl)c(=O)n3Cc2cccc(C)c2)C1`, the Potency is 35.5 µM (active).

Turning to `Cc1ccccc1OCC(=O)N(Cc1ccco1)c1c(N)n(Cc2ccccc2)c(=O)[nH]c1=O`, the Potency result was “inactive”.

For `[N-]=[N+]=CC(=O)CNC(=O)[C@@H](Cc1ccccc1)N1C(=O)c2ccccc2C1=O`, the Potency is 20 µM (active).

Take `COc1cc2c(cc1OC)C(c1ccc(-c3ccccc3Cl)o1)=NCC2`: the Potency was 39.8 µM (active).

Turning to `CCOc1ccc(N2C(=O)/C(=C/Nc3ccnn3Cc3ccncc3)c3ccccc3C2=O)cc1`, the Potency result was “inactive”.

Take `Cc1ccc(S(=O)(=O)N2CCOCC2)cc1NC(=O)COC(=O)CNC(=O)c1ccc(C(C)(C)C)cc1`: the Potency result is “inactive”.

As to `CCC(C)N(CC(=O)Nc1cccc(C)c1C)C(=O)CCl` (centres undefined), the Potency is 7.52 µM (active).

`Cc1cc(-c2nc(-c3ccncc3)no2)ccc1[N+](=O)[O-]`: the Potency entry is “inactive”.

For `COCCN(CCOC)C(=O)c1cc2c(=O)n3ccccc3nc2s1`, the Potency entry was “inactive”.

For the molecule `CN1CCN(C2Cc3ccccc3Sc3cc(C(F)(F)F)ccc32)CC1` (centres undefined), the Potency was 39.8 µM (active).

For `Cc1nc2ccccc2c2oc(C(=O)N3CCC(N4CCCCC4)CC3)cc12`, the Potency is 5.62 µM (active).

As for `Cc1ccc(F)cc1NC(=O)N1CCCN(c2ccc(C(F)(F)F)cn2)CC1`, the Potency entry is “inactive”.

Turning to `COc1ccc(-c2cc(C(=O)NN)[nH]n2)cc1OC`, the Potency result was “inactive”.

As for `CCOC(=O)CNS(=O)(=O)c1ccc2c3c(cccc13)C(=O)N2CC`, the Potency entry is “inactive”.

For the molecule `O=[N+]([O-])c1ccc(Sc2ccncn2)c([N+](=O)[O-])c1`, the Potency was 8.91 µM (active).

For `CS(=O)(=O)c1ccc(C(=O)OCc2nnc(-c3ccc(Cl)cc3)o2)cc1[N+](=O)[O-]`, the Potency was 28.2 µM (active).

For `COCCCn1c(=N)c(C(=O)NCc2ccco2)cc2c(=O)n3ccccc3nc21`, the Potency result was “inactive”.

Take `CCCOc1ccc(CN(CCC#N)C(=S)NC(=O)c2ccccc2)cc1`: the Potency was 39.8 µM (active).

`Cc1nn(-c2ccccc2)c(C)c1/C=N/NC(=O)CSc1nc2ccccc2c(=O)n1-c1ccc(Br)cc1`: the Potency was 12.6 µM (active).

Take `CC(=O)N1CCc2c(sc3nc(SCC(C)C)n(-c4ccc(C)c(Cl)c4)c(=O)c23)C1`: the Potency is 25.1 µM (active).

With `COc1ccc2noc3c2c1C(=O)c1ccccc1-3`, the Potency was 39.8 µM (active).

Regarding `Cc1cc(OCC(=O)N2CCC(O)(c3ccc(Cl)cc3)CC2)c2c(C)cc(=O)oc2c1`, the Potency entry was “inactive”.

For the molecule `CC(C)CC(N)c1csc(NC(=O)c2cc(C(C)(C)C)nn2Cc2ccccc2)n1` (centres undefined), the Potency is 31.6 µM (active).

In the case of `Cc1cc2nc(/C=C/c3nc4cc(C)c(C)cc4[nH]3)[nH]c2cc1C`, the Potency entry was “inactive”.

Consider `CCn1c2ccccc2c2cc(CNCc3ccc(OC)cc3OC)ccc21`, for which the Potency is 42.3 µM (active).

In the case of `COc1ccc(CNC2=NC(=O)CC(C(=O)Nc3ccc([N+](=O)[O-])cc3C)S2)cc1` (centres undefined), the Potency entry was “inactive”.

`O=[N+]([O-])c1ccc(Sc2cccc[n+]2[O-])c2nonc12`: the Potency was 6.7 µM (active).

Consider `Cc1nc(SCC(=O)Nc2nc3ccccc3s2)c(C#N)c(C)c1C`, for which the Potency entry is “inactive”.

`CCN1C(=O)[C@@H]2Cc3c([nH]c4ccccc34)C(c3ccc(OC)cc3)N2C1=S` (some centres undefined): the Potency entry is “inactive”.

In the case of `N#C/C(=C\c1cccnc1)c1nc2ccccc2[nH]1`, the Potency result is “inactive”.

Take `COc1cccc(C2CN(c3ccc(F)cc3F)N=C2c2cccs2)c1OC` (centres undefined): the Potency result is “inactive”.

`CCn1c(=N)c(C(=O)NCC2CCCO2)cc2c(=O)n3cc(C)ccc3nc21` (centres undefined): the Potency result was “inactive”.

In the case of `CCCC(O)(CCC)C(=O)NN(C(=O)CCl)c1cccc(C)c1`, the Potency was 21.2 µM (active).

As for `CCOc1ccc(C(=O)C2=C(O)C(=O)N(c3ncccn3)C2c2ccc(C)cc2)cc1` (centres undefined), the Potency result is “inactive”.

For the molecule `CCC1C/C(=C\c2cccnc2)C(=O)/C(=C/c2cccnc2)C1` (centres undefined), the Potency is 14.1 µM (active).

In the case of `CC(=O)c1sc(N/N=C/c2ccc(C(C)C)cc2)nc1C`, the Potency entry was “inactive”.

In the case of `COc1ccccc1C(CNC(=O)C1COc2ccccc2O1)N1CCCC1` (centres undefined), the Potency result was “inactive”.

For the molecule `COc1cc(C(=O)NCC(c2ccco2)N2CCCC2)ccc1OCc1ccc(Cl)cc1Cl` (centres undefined), the Potency is 35.5 µM (active).

For `O=C(NCc1nc2ccccc2[nH]1)C1=C[C@@H](c2ccc(Br)cc2)C[C@@H](OCCCCO)O1`, the Potency is 31.6 µM (active).

For the molecule `Cc1ccc(CCC(=O)Nc2ccc(Br)cc2)o1`, the Potency result was “inactive”.

With `CC[N+]1(C)CCC(O)(/C=C/c2ccccc2)C(C(=O)/C=C/c2ccccc2)C1` (centres undefined), the Potency is 10.6 µM (active).

As to `C#CCOCCOCCOCCNc1nc(N2CCN(C(=O)CCCCCCCCCCNC(=O)[C@H](CCCCN)n3cc(C)nn3)CC2)nc(N2CCN(C(=O)CCCCCCCCCCNC(=O)[C@H](CO)n3cc(CCCSC)nn3)CC2)n1`, the Potency was 31.6 µM (active).

`CC(C)(C)N(NS(=O)(=O)c1ccc(F)cc1)c1ccccc1`: the Potency entry was “inactive”.

Turning to `COc1cccc(/C=C/c2ccc3cccc(O)c3n2)c1OC`, the Potency result is “inactive”.

Turning to `Cc1ccc(S(=O)(=O)N2CCN(C(=O)COC(=O)Cc3ccc(Cl)cc3)CC2)c(C)c1`, the Potency entry was “inactive”.

Consider `COc1cccc(/C=C/C(=O)Nc2cccc(C(C)=O)c2)c1OC`, for which the Potency result is “inactive”.

Consider `N#Cc1c2c(c(NCCOCCO)n3c1nc1ccccc13)CCCC2`, for which the Potency result was “inactive”.

For the molecule `CC1(C)CC(=O)C2=C(C1)c1c(ccc3ccccc13)NC2c1ccc(OCC(=O)O)cc1` (centres undefined), the Potency entry was “inactive”.

Consider `CCOC(=O)c1[nH]c2ccc(F)cc2c1NC(=O)CN1CCN(C/C=C/c2ccccc2)CC1`, for which the Potency was 39.8 µM (active).

Consider `CC(CN1CCCCC1)OC(=O)c1ccco1` (centres undefined), for which the Potency entry is “inactive”.

As to `N#Cc1cnn2c3c(cnc12)C(=O)N1CCc2ccccc2C1C3` (centres undefined), the Potency entry is “inactive”.

As for `O=C(CCCc1c[nH]c2ccccc12)Nc1ccc2ccccc2c1`, the Potency result is “inactive”.

Regarding `CCNc1nc(C)c(CN(C(C)=O)c2ccccc2)nc1C#N`, the Potency entry is “inactive”.

On to `COc1cc(/C=N/Nc2ccc([N+](=O)[O-])cc2S(=O)(=O)N2CCOCC2)cc(OC)c1OC`, for which the Potency entry was “inactive”.

In the case of `CCN1C(N(C)CCc2c[nH]c3ccccc23)=N[C@@H](c2cccc(C(F)(F)F)c2)C(C(=O)OC)=C1C`, the Potency was 31.6 µM (active).

Regarding `Cc1ccc2sc(-c3ccc(NC(=O)/C=C\C(=O)O)cc3)nc2c1`, the Potency entry was “inactive”.

As for `Cc1ccc(-c2cc(C(=O)Nc3ccccn3)c3ccccc3n2)o1`, the Potency result is “inactive”.

As for `O=C(Nc1cc(S(=O)(=O)N2CCCC2)ccc1Cl)c1ccncc1`, the Potency entry was “inactive”.
